Results taken from the supplement of paper PMC10849652.
Of roughly 7,900 targets only a part is listed; those with a hit were picked by preference. About 0.6% of all pairs of compound and target were hits.

Experiments:
Assay in all cases: log2 fold change, soluble protein after heating vs DMSO (PISA); higher = thermal stabilisation; K562 cells, 10 uM, 30 min; active = over 0.2 and 3.5 SD of the protein, either way, in both replicates (recomputed)
[1] = compound: C1=CC=C(C=C1)[C@H](COC2=CC3=C(C=C2)NC(=O)N3)NC(=O)C4=CC=CN(C4=O)CC5=CC(=C(C=C5)F)F
How it was run: (§1)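 For each measurement, 10 μM compound was applied for 30 min to K562 cells at 2×10^6 cells/mL. Aliquots were heated for 3 min across 48°C-58°C, pooled, and extracted in PBS with 0.5% NP-40 at 4°C; the supernatant after 21,000xg for 90 min was soluble protein. This was quantified by TMTpro 16plex LC-MS/MS with channel sums equalised, and thermal stability was reported relative to control samples from duplicates, on a log2 fold-change scale.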

[2] = compound: CC1=C(SC2=C1C(=N[C@H](C3=NN=C(N32)C)CC(=O)N)C4=CC=C(C=C4)Cl)C
How it was run: as §1

[3] = compound: CC1=C2C(=CC=C1)N=C(N(C2=O)C3=CC=CC=C3C)CN4C=NC5=C(N=CN=C54)N
How it was run: as §1

[4] = compound: Cc1sc2c(c1C)C(c1ccc(Cl)cc1)=N[C@@H](CC(=O)OC(C)(C)C)c1nnc(C)n1-2
How it was run: as §1

[5] = compound: c1ccc([C@@H]2C[C@H]2NC2CCNCC2)cc1
How it was run: as §1

Measured: log2 fold change

BZW1 isoform 3 (UniProt Q7L1Q6)
Sequence of UniProt Q7L1Q6 (Q7L1Q6 whole entry, looked up): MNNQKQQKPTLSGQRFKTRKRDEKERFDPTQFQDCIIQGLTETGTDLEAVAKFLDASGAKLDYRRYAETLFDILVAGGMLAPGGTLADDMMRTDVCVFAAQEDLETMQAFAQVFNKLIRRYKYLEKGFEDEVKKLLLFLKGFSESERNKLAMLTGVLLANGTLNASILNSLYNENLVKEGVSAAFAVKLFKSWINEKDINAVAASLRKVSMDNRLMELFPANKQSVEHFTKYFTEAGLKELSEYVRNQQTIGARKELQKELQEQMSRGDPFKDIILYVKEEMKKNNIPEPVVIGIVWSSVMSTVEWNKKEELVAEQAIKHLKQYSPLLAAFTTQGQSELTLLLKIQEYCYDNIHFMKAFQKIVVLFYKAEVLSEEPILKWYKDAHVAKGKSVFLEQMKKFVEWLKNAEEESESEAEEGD
inactive: [1] -0.227 | [2] 0.002 | [3] 0.044 | [4] -0.044 | [5] -0.017

AASDH (UniProt Q4L235)
Sequence of UniProt Q4L235 (Q4L235 whole entry, looked up): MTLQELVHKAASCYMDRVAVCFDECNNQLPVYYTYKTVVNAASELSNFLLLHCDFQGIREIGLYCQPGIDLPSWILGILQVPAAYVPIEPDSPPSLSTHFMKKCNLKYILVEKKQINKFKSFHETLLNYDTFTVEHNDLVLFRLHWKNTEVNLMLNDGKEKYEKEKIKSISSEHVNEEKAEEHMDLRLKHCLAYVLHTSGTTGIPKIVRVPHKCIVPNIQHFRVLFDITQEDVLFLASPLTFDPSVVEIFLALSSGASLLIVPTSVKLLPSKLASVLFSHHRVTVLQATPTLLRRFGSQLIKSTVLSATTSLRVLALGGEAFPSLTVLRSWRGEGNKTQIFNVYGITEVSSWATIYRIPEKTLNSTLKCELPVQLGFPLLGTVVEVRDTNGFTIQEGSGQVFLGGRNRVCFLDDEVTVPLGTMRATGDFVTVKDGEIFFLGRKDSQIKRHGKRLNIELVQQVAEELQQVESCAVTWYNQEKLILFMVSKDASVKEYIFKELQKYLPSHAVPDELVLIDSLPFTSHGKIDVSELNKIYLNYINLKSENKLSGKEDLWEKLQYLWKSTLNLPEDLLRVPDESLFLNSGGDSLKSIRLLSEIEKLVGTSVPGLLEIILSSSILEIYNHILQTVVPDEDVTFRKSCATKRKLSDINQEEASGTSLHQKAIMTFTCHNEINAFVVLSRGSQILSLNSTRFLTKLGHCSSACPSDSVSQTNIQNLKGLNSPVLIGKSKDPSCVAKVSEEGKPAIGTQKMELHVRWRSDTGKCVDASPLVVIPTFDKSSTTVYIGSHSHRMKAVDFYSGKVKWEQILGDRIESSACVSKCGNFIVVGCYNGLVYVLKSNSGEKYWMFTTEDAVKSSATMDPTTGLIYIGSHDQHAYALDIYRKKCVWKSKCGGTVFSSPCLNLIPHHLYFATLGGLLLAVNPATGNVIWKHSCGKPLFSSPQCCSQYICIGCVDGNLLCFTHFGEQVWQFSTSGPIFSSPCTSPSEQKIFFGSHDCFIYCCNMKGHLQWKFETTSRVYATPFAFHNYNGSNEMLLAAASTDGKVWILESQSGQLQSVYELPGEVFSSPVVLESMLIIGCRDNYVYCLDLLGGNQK
inactive: [1] 0.047 | [2] 0.054 | [3] -0.25 | [4] -0.05 | [5] 0.037

BLOC1S3 (UniProt Q6QNY0)
Sequence of UniProt Q6QNY0 (Q6QNY0 whole entry, looked up): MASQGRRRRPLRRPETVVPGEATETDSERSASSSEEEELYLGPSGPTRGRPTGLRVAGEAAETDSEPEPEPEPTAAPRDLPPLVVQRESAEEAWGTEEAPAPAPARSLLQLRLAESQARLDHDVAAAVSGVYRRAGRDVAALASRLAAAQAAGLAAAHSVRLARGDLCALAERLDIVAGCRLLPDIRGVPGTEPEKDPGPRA
inactive: [1] -0.048 | [2] 0.084 | [3] 0.088 | [4] -0.113 | [5] -0.06

ARL3 (UniProt P36405)
Sequence of UniProt P36405 (P36405 whole entry, looked up): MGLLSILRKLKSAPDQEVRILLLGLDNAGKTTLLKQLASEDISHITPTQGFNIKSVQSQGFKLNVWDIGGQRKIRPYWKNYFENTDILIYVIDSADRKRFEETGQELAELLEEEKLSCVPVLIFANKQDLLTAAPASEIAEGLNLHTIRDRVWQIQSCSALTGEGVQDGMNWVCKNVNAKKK
inactive: [1] -0.002 | [2] 0.04 | [3] 0.038 | [4] -0.06 | [5] -0.005

ADAM15 (UniProt Q13444)
Sequence of UniProt Q13444 (Q13444 whole entry, looked up): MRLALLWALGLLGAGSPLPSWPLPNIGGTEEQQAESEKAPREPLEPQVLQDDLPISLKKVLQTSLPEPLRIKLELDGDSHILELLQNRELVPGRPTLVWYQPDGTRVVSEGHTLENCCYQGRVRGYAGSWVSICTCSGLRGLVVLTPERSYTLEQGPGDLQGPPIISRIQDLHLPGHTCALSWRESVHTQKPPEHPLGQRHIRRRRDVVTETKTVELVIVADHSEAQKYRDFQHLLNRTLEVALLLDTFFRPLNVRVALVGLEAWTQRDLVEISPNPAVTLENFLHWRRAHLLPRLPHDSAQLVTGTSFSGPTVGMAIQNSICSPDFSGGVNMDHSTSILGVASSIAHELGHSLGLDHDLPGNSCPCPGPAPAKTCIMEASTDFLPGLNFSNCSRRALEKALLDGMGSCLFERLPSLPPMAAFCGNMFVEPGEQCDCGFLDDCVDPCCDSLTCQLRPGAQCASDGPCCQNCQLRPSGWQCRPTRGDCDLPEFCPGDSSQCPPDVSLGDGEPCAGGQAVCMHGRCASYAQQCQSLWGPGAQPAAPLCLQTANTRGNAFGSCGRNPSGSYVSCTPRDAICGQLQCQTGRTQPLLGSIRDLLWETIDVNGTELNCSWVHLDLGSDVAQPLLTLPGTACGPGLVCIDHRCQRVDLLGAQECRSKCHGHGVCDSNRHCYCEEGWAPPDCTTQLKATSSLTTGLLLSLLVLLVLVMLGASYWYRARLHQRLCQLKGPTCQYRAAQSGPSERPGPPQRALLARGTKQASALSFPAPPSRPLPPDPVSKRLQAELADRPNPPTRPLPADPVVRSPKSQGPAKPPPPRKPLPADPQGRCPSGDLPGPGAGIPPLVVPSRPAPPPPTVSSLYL
inactive: [1] -0.041 | [2] 0.059 | [3] 0.096 | [4] 0.08 | [5] 0

ABHD17A isoform 2 (UniProt Q96GS6)
Sequence of UniProt Q96GS6 (Q96GS6 whole entry, looked up): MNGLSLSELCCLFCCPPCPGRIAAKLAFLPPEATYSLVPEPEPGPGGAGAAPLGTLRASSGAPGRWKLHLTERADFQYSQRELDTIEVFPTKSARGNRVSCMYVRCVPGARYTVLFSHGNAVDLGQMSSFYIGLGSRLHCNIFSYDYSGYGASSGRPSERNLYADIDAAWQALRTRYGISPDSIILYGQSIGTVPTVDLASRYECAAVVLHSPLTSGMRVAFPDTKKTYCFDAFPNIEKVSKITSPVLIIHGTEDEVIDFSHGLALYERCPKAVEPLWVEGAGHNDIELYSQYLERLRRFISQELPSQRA
inactive: [1] 0.029 | [2] 0.079 | [3] 0.122 | [4] -0.148 | [5] -0.012

ASNS (UniProt P08243)
Sequence of UniProt P08243 (P08243 whole entry, looked up): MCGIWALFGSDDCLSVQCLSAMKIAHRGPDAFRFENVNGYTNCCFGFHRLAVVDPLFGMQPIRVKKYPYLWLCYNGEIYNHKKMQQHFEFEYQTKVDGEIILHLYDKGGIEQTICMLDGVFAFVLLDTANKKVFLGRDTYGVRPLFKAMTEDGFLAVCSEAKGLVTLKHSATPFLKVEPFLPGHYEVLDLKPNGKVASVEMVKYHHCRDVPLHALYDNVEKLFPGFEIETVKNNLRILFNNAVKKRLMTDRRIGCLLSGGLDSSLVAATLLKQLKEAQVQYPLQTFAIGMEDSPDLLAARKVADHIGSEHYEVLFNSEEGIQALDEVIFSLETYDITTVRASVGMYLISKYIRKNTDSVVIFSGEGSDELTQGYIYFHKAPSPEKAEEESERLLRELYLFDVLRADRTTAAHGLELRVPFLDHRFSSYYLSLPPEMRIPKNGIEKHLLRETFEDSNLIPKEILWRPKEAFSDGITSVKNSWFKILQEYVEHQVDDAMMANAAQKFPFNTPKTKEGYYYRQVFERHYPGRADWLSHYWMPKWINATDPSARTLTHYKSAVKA
inactive: [1] 0.025 | [2] 0.044 | [3] 0.027 | [4] -0.008 | [5] -0.019

ACP1 (UniProt P24666)
Sequence of UniProt P24666 (P24666 whole entry, looked up): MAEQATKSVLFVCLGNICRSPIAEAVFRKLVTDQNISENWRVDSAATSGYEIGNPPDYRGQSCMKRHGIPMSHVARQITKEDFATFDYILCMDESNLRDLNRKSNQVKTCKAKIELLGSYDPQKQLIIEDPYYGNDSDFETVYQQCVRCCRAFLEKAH
inactive: [1] -0.058 | [2] -0.026 | [3] 0.184 | [4] -0.041 | [5] -0.416

ARAF (UniProt P10398)
Sequence of UniProt P10398 (P10398 whole entry, looked up): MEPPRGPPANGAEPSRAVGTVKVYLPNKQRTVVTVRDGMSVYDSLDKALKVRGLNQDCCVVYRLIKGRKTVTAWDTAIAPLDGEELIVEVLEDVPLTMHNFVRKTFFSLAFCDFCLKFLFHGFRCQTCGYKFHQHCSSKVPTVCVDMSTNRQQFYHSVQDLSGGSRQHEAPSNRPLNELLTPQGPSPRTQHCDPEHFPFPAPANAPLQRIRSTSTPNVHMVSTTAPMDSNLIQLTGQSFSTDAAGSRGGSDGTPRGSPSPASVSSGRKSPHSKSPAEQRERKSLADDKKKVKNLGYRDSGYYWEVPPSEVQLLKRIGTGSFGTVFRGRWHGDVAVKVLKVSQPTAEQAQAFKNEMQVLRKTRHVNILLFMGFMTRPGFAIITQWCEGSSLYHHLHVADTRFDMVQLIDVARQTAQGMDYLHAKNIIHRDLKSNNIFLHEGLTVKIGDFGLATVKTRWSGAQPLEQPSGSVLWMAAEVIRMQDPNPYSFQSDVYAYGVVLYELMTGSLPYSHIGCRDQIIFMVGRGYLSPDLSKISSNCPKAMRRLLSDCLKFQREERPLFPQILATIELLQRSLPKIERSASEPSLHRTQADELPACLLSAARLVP
inactive: [1] -0.05 | [2] -0.003 | [3] 0.178 | [4] 0.022 | [5] 0.027
